Test systems include DU-145 prostate; K-562 leukemia; MALME-3M melanoma; MDA-MB-231 breast; RXF 393 renal; SF-268 CNS; SF-295 CNS; SF-539 CNS; UACC-257 melanoma; M14 melanoma; HCT-15 colon; HT29 colon; SNB-75 CNS; SNB-19 CNS; U251 CNS; PC-3 prostate; SK-MEL-5 melanoma; UACC-62 melanoma; LOX IMVI melanoma; SK-MEL-28 melanoma.
Test in all cases: NCI-60 one-dose screen, 48 h (100 = growth as untreated, 0 = no growth, -100 = all killed)
What all share (settings): 10 µM unless noted

Molecules are shown by their SMILES. This is part of a sample that, as a whole, favours compounds with a hit. Of some 83,000 tested, about 20% had one in any assay.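 Percent growth is the endpoint: 0 to 100 indicates growth inhibition (40 means 60% inhibition), 0 means no net growth, and negative values indicate cell death.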 Unmarked numbers belong to inactive results. The source made the active and inactive calls. The calls were made as follows: active = growth percent below 10; inactive = the rest.

Turning to `CCCCC1=C(P(=O)(O)O)N[C@H](C(=O)O)CS1`, the growth is 104% with DU-145 prostate; 93.1% in the assay with K-562 leukemia; 96.3% in the assay on MALME-3M melanoma; 90.6% in the assay on MDA-MB-231 breast; 93.5% in the assay with RXF 393 renal; 98.6% in the assay on SF-268 CNS. In addition, the growth in the assay on SF-295 CNS is 85.9%; with SF-539 CNS it was 93.1%; in the assay with UACC-257 melanoma it was 86.6%; with M14 melanoma it was 92.7%; in the assay with HCT-15 colon, 87.9%; in the assay on HT29 colon, 95.3%. For the same compound, the growth with SNB-75 CNS is 104%; with SNB-19 CNS, 89%; in the assay on U251 CNS, 94.2%; in the assay with PC-3 prostate, 90%; in the assay on SK-MEL-5 melanoma, 98.8%; with UACC-62 melanoma, 85.1%. Also, the growth with LOX IMVI melanoma is 92.4%; in the assay on SK-MEL-28 melanoma, 89.7%.

Turning to `Cc1cn(-c2cc(NC(=O)c3cccc(C#Cc4cccc5[nH]nc(N)c45)c3)cc(C(F)(F)F)c2)cn1`, the growth in the assay on DU-145 prostate is 57.6%; with K-562 leukemia, 3.17% (active); in the assay with MALME-3M melanoma, 12.4%; in the assay on MDA-MB-231 breast, 16.9%; with RXF 393 renal, -6.88% (active); in the assay on SF-268 CNS, 53.2%. The growth was 27.5% with SF-295 CNS; 6.24% (active) with SF-539 CNS; 41.4% with UACC-257 melanoma; 7.33% (active) with M14 melanoma; 25.8% in the assay on HCT-15 colon; 18.4% in the assay on HT29 colon. Further, the growth with SNB-75 CNS was 48.1%; with SNB-19 CNS it was 55.5%; in the assay on U251 CNS, 43.7%; in the assay on PC-3 prostate, 20.9%; in the assay on SK-MEL-5 melanoma it was 34.5%; in the assay on UACC-62 melanoma it was 5.82% (active). Further, the results for the growth in the assay on LOX IMVI melanoma and in the assay on SK-MEL-28 melanoma were 7.02% (active) and 23.5%, respectively.

For the compound `CCc1ccccc1-n1c(-c2ccc(OC)cc2)cc(-c2ccc(OC)cc2)c(C#N)c1=O`, the growth in the assay on DU-145 prostate is 98.6%; in the assay with K-562 leukemia it was 108%; in the assay with MALME-3M melanoma, 99.6%; in the assay with MDA-MB-231 breast it was 62%; in the assay with RXF 393 renal it was 32.2%; in the assay on SF-268 CNS, 51.9%. The growth was 55.1% with SF-295 CNS; 23% in the assay with SF-539 CNS; 111% with UACC-257 melanoma; 100% in the assay with M14 melanoma; 106% in the assay with HCT-15 colon; 110% in the assay with HT29 colon. The growth is 2.64% (active) in the assay on SNB-75 CNS; 33.7% in the assay on SNB-19 CNS; 60.9% in the assay with U251 CNS; 89.5% in the assay with PC-3 prostate; 102% with SK-MEL-5 melanoma; 81.6% in the assay with UACC-62 melanoma. In addition, the growth was 95% in the assay on LOX IMVI melanoma and 98.7% in the assay with SK-MEL-28 melanoma.

For `Cc1ccc2c(n1)C(=O)C(Br)=C(C1CCCC1)C2=O`, the growth in the assay with DU-145 prostate was 105%; in the assay on K-562 leukemia, 34.3%; with MALME-3M melanoma, 110%; in the assay with MDA-MB-231 breast it was 85.2%; with RXF 393 renal, 89.3%; with SF-268 CNS, 96.5%. The growth was 103% in the assay on SF-295 CNS; 99.7% in the assay on SF-539 CNS; 99.3% in the assay with UACC-257 melanoma; 101% with M14 melanoma; 99.5% with HCT-15 colon; 109% in the assay on HT29 colon. The growth was 99.7% in the assay on SNB-75 CNS; 98.1% in the assay with SNB-19 CNS; 97.4% with U251 CNS; 89.9% in the assay on PC-3 prostate; 97.3% in the assay with SK-MEL-5 melanoma; 98.5% in the assay with UACC-62 melanoma. The growth with LOX IMVI melanoma is 91.6%; in the assay with SK-MEL-28 melanoma, 117%.

Turning to `N#Cc1ccc(O)c(C2=NCC(c3ccccc3)O2)c1` (stereo not given), the growth in the assay with DU-145 prostate was 53.7%; in the assay on K-562 leukemia it was 23.4%; in the assay with MALME-3M melanoma it was 56.6%; with MDA-MB-231 breast it was 46.4%; in the assay on RXF 393 renal, 73.1%; in the assay on SF-268 CNS, 47.2%. Also, the growth is 36.4% in the assay on SF-295 CNS; 61.2% in the assay on SF-539 CNS; 35.4% in the assay on UACC-257 melanoma; 41.8% in the assay on M14 melanoma; 20.8% in the assay on HCT-15 colon; 46.2% with HT29 colon. Further, the growth was 74.9% with SNB-75 CNS; 46% in the assay on SNB-19 CNS; 19.6% in the assay on U251 CNS; 31.6% in the assay with PC-3 prostate; 39.1% in the assay on SK-MEL-5 melanoma; 37.8% in the assay with UACC-62 melanoma. In addition, the growth in the assay with LOX IMVI melanoma is 25.9%; in the assay on SK-MEL-28 melanoma, 86.4%.

For `COc1ccc(CN2c3ccccc3Sc3ccccc32)cc1F`, the growth with DU-145 prostate was 14.1%; in the assay with K-562 leukemia, 11%; with MALME-3M melanoma, 32.6%; with MDA-MB-231 breast it was 24.1%; with RXF 393 renal it was 7.16% (active); with SF-268 CNS, 38.8%. For the same compound, the growth with SF-295 CNS is 12.4%; in the assay with SF-539 CNS, -6.34% (active); in the assay with UACC-257 melanoma, 54.8%; in the assay on M14 melanoma, -3.27% (active); in the assay on HCT-15 colon it was 15.9%; with HT29 colon, -4.41% (active). The growth in the assay on SNB-75 CNS is 45.1%; in the assay on SNB-19 CNS it was 34.6%; in the assay with U251 CNS, 20.1%; in the assay on PC-3 prostate, 21.2%; with SK-MEL-5 melanoma, 22.3%; in the assay on UACC-62 melanoma it was 28.5%. Moreover, the figures for the growth in the assay with LOX IMVI melanoma and with SK-MEL-28 melanoma were 39.9% and 56.8%, respectively.

In the case of `O=[N+]([O-])c1cccc(-c2nc3cc4nc5ccccc5[nH]c4cc3n2)c1`, the growth in the assay on DU-145 prostate was 106%; in the assay with K-562 leukemia, 90.9%; in the assay on MALME-3M melanoma, 113%; in the assay with MDA-MB-231 breast, 110%; in the assay on RXF 393 renal it was 115%; in the assay with SF-268 CNS it was 98.2%. Also, the growth was 100% with SF-295 CNS; 106% with SF-539 CNS; 98.3% in the assay on UACC-257 melanoma; 103% in the assay with M14 melanoma; 99.5% with HCT-15 colon; 100% in the assay on HT29 colon. The growth in the assay with SNB-75 CNS is 101%; in the assay with SNB-19 CNS, 102%; with U251 CNS, 98.2%; with PC-3 prostate it was 93.2%; with SK-MEL-5 melanoma, 96.4%; in the assay with UACC-62 melanoma, 97.5%. The growth with LOX IMVI melanoma was 99.8%; with SK-MEL-28 melanoma it was 113%.
